The text below walks through data of PubChem BioAssay.

Experiment [1] has as its system Human papillomavirus type 1a protein E7 (residues 44-93). Nature of the experiment: small molecules binding HPV E7 44-93 – biochemical, small-molecule microarray, residues 44-93, 635 nm fluorescence, primary screen (AID 1108).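 Further: E7 fragment applied at 1 µg/mL in TBST for 1 h at 4 C; score combines spot fluorescence with its signal to noise ratio.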 Particulars: fluorescence 635 nm, higher = more signal.
A short description of experiment [2]: hepatitis C replication reporter changes, two-sided – Huh7 cells, luciferase reporter, HCV replication inhibitor project, primary screen (AID 1109).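 Further: huh7 hepatoma cells harbouring a luciferase neomycin HCV replicon reporter; luciferase luminescence as measure of HCV replicon replication; test concentration not given here.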 Particulars: Huh7 HCV replicon luciferase reporter, 48 h; higher = more signal.
The target in experiment [3] is Left-right determination factor 2 (Homo sapiens) (UniProt O00292). Nature of the experiment: small molecules binding LEFTY2 protein – biochemical, small-molecule microarray, 635 nm fluorescence scan, primary screen (AID 1110). Particulars: higher = more signal.
Left-right determination factor 2 (Homo sapiens), sequence (O00292 whole entry, looked up): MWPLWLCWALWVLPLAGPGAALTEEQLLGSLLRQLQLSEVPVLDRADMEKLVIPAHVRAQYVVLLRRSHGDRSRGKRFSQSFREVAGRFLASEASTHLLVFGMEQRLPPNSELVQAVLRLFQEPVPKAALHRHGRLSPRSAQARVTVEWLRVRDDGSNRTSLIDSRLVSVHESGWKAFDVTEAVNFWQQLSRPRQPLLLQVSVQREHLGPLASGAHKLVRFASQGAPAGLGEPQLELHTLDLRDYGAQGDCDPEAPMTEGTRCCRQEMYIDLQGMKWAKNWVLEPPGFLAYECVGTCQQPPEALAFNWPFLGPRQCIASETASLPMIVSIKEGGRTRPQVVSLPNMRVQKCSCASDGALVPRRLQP
In experiment [4] the target is Calmodulin-1 (Homo sapiens) (UniProt P0DP23). Nature of the experiment: small molecules binding calmodulin-1 with EGTA – biochemical, small-molecule microarray, Cy5-labelled CALM1, profiling panel (AID 1111).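 Further: labelled calmodulin applied in Tris saline Tween buffer holding calcium plus EGTA and DTT.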 To be noted: Cy5-CALM1 binding fluorescence, higher = more signal.
The target is the same in experiment [5]. Kind of experiment: small molecules binding Ca-loaded calmodulin-1 – biochemical, small-molecule microarray, Cy5-labelled CALM1, plus calcium, artefact control for SMM control-protein annotation, profiling panel (AID 1112).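 Further: score merges spot fluorescence with signal to noise from triplicate slides.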 To be noted: Cy5-CALM1 binding fluorescence, higher = more signal.
Experiment [6] can be described thus: probe aWnt5a binding to arrayed compounds – biochemical, biotinylated probe, 635/667 nm fluorescence, primary screen (AID 1113).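 Further: score merges 667 nm fluorescence intensity with signal-to-noise per printed feature.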 To be noted: small-molecule microarray, higher = more signal.
The nature of experiment [7]: probe aShh binding to arrayed compounds – biochemical, biotinylated probe, 635/667 nm fluorescence, primary screen (AID 1114).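 Further: probe is biotin-labelled aShh protein from a stem cell growth factor screen; measures binding of labelled protein to compounds printed on the slide; score merges feature fluorescence at 667 nm with signal-to-noise.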 Particulars: small-molecule microarray, higher = more signal.
Experiment [8] is described as follows: probe aNog binding to arrayed compounds – biochemical, biotinylated probe, 635/667 nm fluorescence, primary screen (AID 1115).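 Further: probe is biotinylated aNog protein used at 0.15 µg/mL for 1 h at 4 C; z-score combines 667 nm fluorescence of each spot with its signal to noise.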 To be noted: small-molecule microarray, higher = more signal.
Experiment [9] addresses Torsin-1A-interacting protein 1 (Homo sapiens) (UniProt Q5JTV8). Nature of the experiment: compound microarray binding of lysate hLAP1 – cell lysate, small-molecule microarray, COS7 lysate, 635/667 nm fluorescence, primary screen (AID 1116). Particulars: 635 nm fluorescence, higher = more signal.
Experiment [10] addresses Alpha-bungarotoxin (Bungarus multicinctus) (UniProt P60615). Kind of experiment: compounds binding labelled alpha-BTX control protein – biochemical, small-molecule microarray, Alexa647 label, 635/667 nm fluorescence, artefact control for SMM control protein annotation, profiling panel (AID 1117). To be noted: alpha-BTX-A647 binding fluorescence, higher = more signal.

Each structure is given as a SMILES string.

Torsin-1A-interacting protein 1 (Homo sapiens), sequence (Q5JTV8 whole entry, looked up): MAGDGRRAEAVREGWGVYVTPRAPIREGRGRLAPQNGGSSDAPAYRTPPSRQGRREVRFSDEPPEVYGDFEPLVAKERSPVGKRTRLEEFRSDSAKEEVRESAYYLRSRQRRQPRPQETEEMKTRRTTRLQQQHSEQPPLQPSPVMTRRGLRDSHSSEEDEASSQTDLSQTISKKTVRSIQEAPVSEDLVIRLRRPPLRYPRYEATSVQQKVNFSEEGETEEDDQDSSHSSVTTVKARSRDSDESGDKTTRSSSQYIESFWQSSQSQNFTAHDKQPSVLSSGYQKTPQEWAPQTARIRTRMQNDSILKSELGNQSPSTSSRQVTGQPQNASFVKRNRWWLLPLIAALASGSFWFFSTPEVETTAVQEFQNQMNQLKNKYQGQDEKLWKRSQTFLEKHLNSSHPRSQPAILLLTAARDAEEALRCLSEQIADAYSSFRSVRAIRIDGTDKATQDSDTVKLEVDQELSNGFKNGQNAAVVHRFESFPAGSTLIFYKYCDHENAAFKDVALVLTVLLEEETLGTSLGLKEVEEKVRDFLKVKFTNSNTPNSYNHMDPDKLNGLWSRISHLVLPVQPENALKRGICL
Alpha-bungarotoxin (Bungarus multicinctus), sequence (P60615 whole entry, looked up): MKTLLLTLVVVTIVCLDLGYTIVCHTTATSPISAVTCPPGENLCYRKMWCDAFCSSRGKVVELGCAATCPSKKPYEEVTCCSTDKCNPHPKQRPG

As for `COCCOC(=O)N1C(=O)[C@@]2(c3cc(C#CC4=CCCCC4)ccc31)[C@H](C(N)=O)[C@H]1C(=O)O[C@H](c3ccccc3)[C@H](c3ccccc3)N1[C@@H]2c1ccccc1OCCO`, the composite z-score in experiment [1] is 0.22; in experiment [3], 0.423; in experiment [4] it was 0.994; in [5], -0.121; in [6] it was 0.0839; in experiment [7], 0.173. Further, the composite z-score came out at 0.0157 in experiment [8], 1.25 in experiment [9] and 1.69 in [10]. This molecule also returned a z-score in experiment [2] of -3.15.

As for `CN1C(=O)C2C=CC(C(O)C#Cc3ccccc3)N(Nc3ccccc3)C2C1=O` (stereo not given), the composite z-score in experiment [1] was 1.45; in experiment [3], 0.302; in experiment [4], 1.18; in [5], 0.533; in experiment [6] it was 0.0381; in experiment [7] it was -0.0243. For the same molecule, the composite z-score in experiment [8] was found to be 1.35; in experiment [9], 1.11; in experiment [10], 1.35. This molecule also gave a z-score in experiment [2] of 0.234.

For the molecule `O=C1OCC=C[C@H]2OC34C=CCN(Cc5ccccc5)C(=O)[C@H]3N(CCCCCCO)C(=O)[C@@H]4[C@@H]12` (stereo not given in full), the composite z-score in experiment [1] is -1.08; in experiment [3] it was -1.19; in experiment [4], -0.274; in experiment [5], 0.466; in experiment [6], -0.161; in [7] it was -0.0396. In addition, the composite z-score in experiment [8] is -0.302; in experiment [9] it was 2.46; in experiment [10], -0.367. This molecule also returned a z-score in [2] of 0.141.

Turning to `C#CCN([C@@H](Cc1ccc(O)cc1)C(=O)OC)[C@@H](/C=C/C1CC1)[C@H](O)Cc1ccccc1`, the composite z-score in experiment [1] is -0.184; in experiment [3] it was -0.0906; in [4], -0.634; in experiment [5], -1.04; in [6], -0.0425; in experiment [7] it was -0.223. In addition, the composite z-score is -0.407 in [8], 0.0583 in [9] and -0.0345 in [10]. Also, the z-score in [2] is -3.

In the case of `CC(CO)N1C(=O)[C@@H]2[C@H]3C(=O)OCC=C[C@H]3OC23C=CCN(C(C)(C)C)C(=O)[C@@H]13` (stereo not given in full), the composite z-score in experiment [1] is -1.89; in [3], -0.7; in experiment [4], -0.119; in experiment [5], -0.72; in experiment [6], 0.308; in experiment [7] it was -0.289. For the same molecule, the composite z-score was -0.158 in experiment [8], -1.13 in [9] and 0.193 in [10]. For the same molecule, in experiment [2], the z-score is -0.619.

`O=C1O[C@H](c2ccccc2)[C@H](c2ccccc2)N2[C@H]1[C@@H](C(=O)Nc1nc3ccccc3s1)[C@]1(C(=O)Nc3ccc(C#CCCO)cc31)[C@H]2c1ccc(O)cc1`: the composite z-score was 1.4 in experiment [1]; 0.691 in experiment [3]; 0.628 in experiment [4]; -0.0808 in [5]; -0.0519 in experiment [6]; -0.0035 in experiment [7]. For the same molecule, the values for the composite z-score in experiment [8], in experiment [9] and in experiment [10] were -0.28, 0.799 and 0.369, respectively. For the same molecule, the z-score in [2] is -0.829.

For `CN(C)CCCNC(=O)[C@@]1(C)c2ccccc2C(=O)N(Cc2ccccc2)[C@H]1c1ccc(CO)cc1`, the composite z-score was -0.775 in experiment [1]; -0.157 in experiment [3]; -1.06 in experiment [4]; -1.12 in [5]; 0.0026 in [6]; -0.138 in experiment [7]. The composite z-score in [8] was -0.33; in experiment [9], -0.281; in experiment [10], -0.358. In addition, the z-score in experiment [2] was -1.94.

For the molecule `CCOC(=O)C1CCCCN1` (stereo not given), the composite z-score in experiment [1] is 0.728; in experiment [3], 0.4; in experiment [4] it was -0.178; in experiment [5], -0.483; in experiment [6], 0.312; in [7] it was 0.444. Besides, the composite z-score is 0.144 in experiment [8], 0.488 in experiment [9] and 0.54 in experiment [10]. The molecule further returned a z-score in experiment [2] of 0.417.

Turning to `CCOC(=O)[C@H]1[C@@H]2C(=O)N3CCC[C@H]3[C@H](O[Si](C(C)C)(C(C)C)C(C)C)[C@H]2C=C2CCN(S(=O)(=O)c3ccc(C)cc3)C[C@H]21`, the composite z-score in [1] was 1.28; in experiment [3], 0.637; in experiment [4], 0.791; in [5], -0.185; in [6] it was -0.0379; in experiment [7] it was 0.0815. For the same molecule, the values for the composite z-score in experiment [8], in experiment [9] and in experiment [10] were -0.709, 0.694 and 0.962, respectively. Also, the z-score in experiment [2] is -3.6.

`CC(C)C(CO)N1C(=O)[C@@H]2C3C(=O)OCCC/C=C\[C@H]3OC23C=CCN(C(C)(C)C)C(=O)[C@@H]13` (stereo not given in full): the composite z-score in experiment [1] is -0.0297; in experiment [3], -0.383; in experiment [4], -0.903; in experiment [5], -0.804; in [6], -0.124; in experiment [7] it was 0.0141. Besides, the composite z-score is -0.368 in experiment [8], -0.24 in experiment [9] and -1.54 in [10]. The molecule further gave a z-score in experiment [2] of -0.57.

With `O=C1C2C=CC(C(O)c3ccc(F)cc3)N(n3cnnc3)C2C(=O)N1Cc1ccccc1` (stereo not given), the composite z-score in experiment [1] is -0.305; in [3], -0.856; in experiment [4], -0.171; in experiment [5] it was 0.451; in experiment [6] it was -0.0781; in experiment [7], -0.203. For the same molecule, the composite z-score in experiment [8] was 0.146; in experiment [9], 0.419; in experiment [10] it was -0.39. In experiment [2], this molecule gave a z-score of -0.574.

Take `COc1ccc([Si](C)(C)[C@@H]2[C@@H](CCO)O[C@]3(C(=O)N(Cc4ccc(N5CCCCC5=O)cc4)c4ccccc43)[C@H]2C)cc1`: the composite z-score in [1] is -0.0334; in [3], 0.216; in [4] it was 0.121; in [5], 0.188; in experiment [6], -0.0758; in experiment [7], 0.191. For the same molecule, the composite z-score in experiment [8] was 0.0989; in experiment [9], 0.467; in [10], 0.0967. For the same molecule, the z-score in experiment [2] was -5.11.

`C=C[C@@H](COC(C)=O)N(C(=O)OC(C)(C)C)S(=O)(=O)c1ccc(Br)cc1`: the composite z-score in [1] is 0.789; in experiment [3] it was 1.27; in [4], 0.486; in [5] it was 0.367; in [6], 0.0973; in experiment [7], -0.141. Moreover, the values for the composite z-score in experiment [8], in experiment [9] and in experiment [10] were -0.0317, 1.06 and 1.32, respectively. The molecule further came in with a z-score in experiment [2] of 0.429.

As for `C=C(/C(=C/C[C@H](OC(C)=O)c1ccccc1OCCO)c1cc(C(=O)OC)ccc1OC)C(C)C`, the composite z-score is 0.83 in experiment [1]; 0.0218 in experiment [3]; -0.227 in experiment [4]; -0.578 in [5]; -0.096 in experiment [6]; 0.0469 in experiment [7]. For the same molecule, the composite z-score was -0.0244 in [8], 0.612 in experiment [9] and -0.0802 in experiment [10]. The molecule further gave a z-score in experiment [2] of -1.74.

Take `CN(C)CCCCNC(=O)[C@@H]1C[C@@H]2C(=O)N[C@@H](Cc3ccccc3)C(=O)N2[C@@H]1c1cccc(OCCO)c1`: the composite z-score was 1.34 in [1]; 1.24 in experiment [3]; -0.349 in [4]; -0.125 in [5]; -0.127 in [6]; 0.0952 in experiment [7]. In addition, the composite z-score in experiment [8] was -0.0721; in experiment [9], 0.0715; in experiment [10] it was 0.612. In [2], this molecule registered a z-score of 4.01.

`COC(=O)c1c2oc(c1C(=O)OC)C(=O)N(C)Cc1cn(nn1)C[C@H](Cc1ccccc1)NC(=O)N[C@H](CO)CC2`: the composite z-score in experiment [1] was -1.07; in [3], -0.683; in experiment [4], -0.633; in experiment [5], -0.197; in experiment [6], -0.246; in experiment [7], -0.154. Further, the composite z-score in [8] was -0.299; in experiment [9], -0.641; in [10] it was -0.277. The z-score in experiment [2] was -1.18.

As for `COc1ccc(NC(=O)O[C@H]2[C@H](OC(=O)Nc3ccccc3)[C@@H](OC(=O)Nc3ccccc3)[C@@H](OC)O[C@@H]2CO)cc1`, the composite z-score in experiment [1] is 1.28; in experiment [3], 0.298; in [4] it was 1.41; in experiment [5] it was -0.298; in [6], 0.107; in experiment [7] it was -0.0813. Besides, the figures for the composite z-score in experiment [8], in [9] and in experiment [10] were 0.564, 1.25 and 0.577, respectively. Also, in experiment [2], the z-score was -3.04.

`N#Cc1ccc(C(O)C2C=CC3C(=O)N(c4ccccc4)C(=O)C3N2Nc2ccccc2)cc1` (stereo not given): the composite z-score in experiment [1] is 0.86; in experiment [3], -0.224; in experiment [4], 1.03; in experiment [5], 0.492; in experiment [6], 0.0357; in experiment [7], 0.0815. Besides, the composite z-score in [8] was 1.09; in experiment [9], 0.747; in [10] it was 1.1. In [2], this molecule registered a z-score of -0.875.
